Screens from PubChem.
This is a sample that favours compounds with a hit; in the whole collection about 10% have one here.
HP1b chromo inh: blocks HP1-beta chromodomain binding to methylated histone tails | P83916 | AlphaScreen HP1-beta / biotin-H3K9me3 peptide binding | Potency, µM (series often up to 114 µM), usual class: inhibitors | 390,000 tested, 0.56% active | AID 540317; further: nearly all actives have a fitted effect of over 70% in size
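AlphaScreen: HP1-beta (50 nM) preformed 30 min with biotin-H3(1-18)K9me3 peptide (50 nM) in PBS pH 7.4, 0.01% Tween-20. Compound added for 30 min at RT, then streptavidin donor/nickel chelate acceptor beads (10 ug/mL) for 30 min.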
JMJD2A Tudor: JMJD2A Tudor domain (human) inhibition. AlphaScreen JMJD2A-Tudor / H3K4me3 peptide binding. O75164. 390,000 tested, 4.4% active. Potency, µM (series often up to 114 µM), most hits filed as inhibitors; further: nearly all actives have a fitted effect of over 50% in size
BAZ2B block: inhibitors of human BAZ2B bromodomain; Potency, µM (highest dose often 114 µM), most hits filed as inhibitors; Q9UIF8; AlphaScreen BAZ2B-H3K14Ac peptide displacement; 360,000 tested, 4.4% active; further: nearly all actives have a fitted effect of over 60% in size
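Compounds, titrated to a top concentration of 110 uM, were incubated 30 min at room temperature with preformed BAZ2B/acetyl-K14 H3 peptide complex (50 nM each). Proximity signal was measured by AlphaScreen after 20 min with beads.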
G9a block: blocks human histone lysine methyltransferase G9a; Q96KQ7; G9a H3K9 monomethylation, AlphaScreen, 2 h; Potency, µM (highest dose often 102 µM), actives largely listed as inhibitors; 350,000 tested, 8.8% active; AID 504332; further: nearly all actives have a fitted effect of over 75% in size
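AlphaScreen detection with an anti-monomethyl H3K9 antibody quantified product after a 2 h room-temperature reaction containing 500 nM biotinylated H3K9 peptide, 20 µM SAM and 20 nM enzyme, which had been preincubated 15 min with compound.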
GLS inh: inhibitors of human glutaminase (GLS). O94925. GLS enzymatic activity, qHTS titration. Potency, µM (top dose mostly 45.5 µM), actives largely listed as inhibitors. 410,000 tested, 0.21% active
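hKGA; 45 mM KH2PO4 pH 8.2 + 0.02% Tween-20; cpd via pin tool; 1 mM Gln soln; GluOx/HRP/Amplex Red; RT 30 min; fluor. t0 & final.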
Each line names hits and unclear results; the compound was inactive in the other large screens. The call rests on the fitted dose curve; in most records, active means well fitted curve in the direction sought with a large enough effect; inconclusive means small, poorly fitted or top-dose-only effect, or another doubt; inactive means no such curve, though single readings can be large; an effect the other way counts as inactive or inconclusive.

S=C(NN=C1C2CC3CC(C2)CC1C3)Nc1ccccc1	HP1b chromo inh inconclusive, JMJD2A Tudor 50.1µM, BAZ2B block inconclusive, G9a block inconclusive
CC(/C=N/NC(=O)c1ccncc1)=C\c1ccc(C(C)C)cc1	none
CN(C)CCN(C(=O)c1cccc(Cl)c1)c1nc2c(Cl)cccc2s1	JMJD2A Tudor inconclusive, G9a block 45µM
CCc1cccc(CC)c1NC(=S)/C(=C(\[O-])c1ccc(Cl)s1)[n+]1ccccc1	JMJD2A Tudor inconclusive, BAZ2B block inconclusive, G9a block 45µM
O=C(CCCC(=O)N/N=C\c1ccccn1)N/N=C\c1ccccn1	BAZ2B block inconclusive, G9a block inconclusive
O=C(N/N=C/c1sc2ccccc2c1O)c1cccc2ccccc12	JMJD2A Tudor 79.4µM, BAZ2B block 44.7µM, GLS inh inconclusive
CC1(C)Cc2c(c(N3CCOCC3)nc3sc(C(=O)Nc4ccccc4)c(N)c23)CO1	G9a block 28.2µM
COc1ccc(NC(=O)C(Sc2nnc3ccccn23)c2ccccc2)cc1Cl (stereo not given)	none
Cc1ccccc1SCC(=O)OCC(=O)N(C)c1c(N)n(Cc2ccccc2)c(=O)[nH]c1=O	G9a block 10µM
CCC(C)c1ccc(NC(=O)NCCN2CCCCC2)cc1 (stereo not given)	none (no result: G9a block)
CCC(=O)Nc1cccc(C2=NOC3(C2)C[C@@H](C(N)=O)N(C(=O)COc2ccc(Cl)cc2)C3)c1 (stereo not given in full)	none
COc1ccc(CCNCC(O)COc2cccc(Br)c2)cc1OC (stereo not given)	HP1b chromo inh inconclusive, JMJD2A Tudor 1µM, BAZ2B block 50µM (no result: G9a block)
CCOC(=O)N1CCN(C(=O)c2cc(Cl)c(Cl)cc2C(=O)O)CC1	none
Cc1cccc(NC(=O)CSCc2nc3c(nnn3Cc3ccc(F)cc3)c(=O)[nH]2)c1C	BAZ2B block inconclusive
Cc1ccc(-n2nc(C)c(C(=O)NCCCN3CCN(c4ccc(F)cc4)CC3)c2-n2cccc2)cc1	JMJD2A Tudor 44.7µM, BAZ2B block 39.8µM, G9a block inconclusive
CCOc1ccccc1CN1CCN(Cc2ccc3cc(F)ccc3n2)CC1CCO (stereo not given)	G9a block 79µM
CC(=O)c1cccc(-n2c(CCC(=O)O)ccc2-c2cccs2)c1	HP1b chromo inh inconclusive, JMJD2A Tudor 56µM, BAZ2B block 50µM, G9a block inconclusive
O=C(CN1CCOCC1)N1CCN(c2ccc([N+](=O)[O-])cc2)CC1	none
Cc1[nH]c2ccccc2c1SCCNC(=O)c1ccc(Br)o1	JMJD2A Tudor inconclusive
Cc1ccc2[nH]c(C)c(/C=N/Nc3nc4ccccc4s3)c2c1	JMJD2A Tudor 45µM, BAZ2B block inconclusive, G9a block inconclusive
CCOC(=O)c1c(-n2c(C)cc(C=O)c2C)sc2c1CCCC2	JMJD2A Tudor 56.2µM, BAZ2B block inconclusive, G9a block inconclusive
CCN(CC)c1ccc(NC(=O)c2cnc3ccccn3c2=O)c(C)c1	HP1b chromo inh inconclusive, JMJD2A Tudor 45µM, BAZ2B block inconclusive, G9a block 1.8µM
CCCC(=O)N1c2ccccc2-c2nnc(SC)nc2OC1c1sccc1C (stereo not given)	BAZ2B block inconclusive, G9a block inconclusive
NC(=O)c1c(NC(=O)c2noc3c2CCCC3)sc2c1CCCC2	HP1b chromo inh inconclusive, JMJD2A Tudor 79µM, G9a block 1.8µM
Cc1ccc(C(=O)NC(=S)Nn2cnnc2)cc1	G9a block 10µM
O=C(c1ccc(-n2cncn2)c([N+](=O)[O-])c1)N1CCN(S(=O)(=O)c2c(F)cccc2F)CC1	G9a block inconclusive
COc1ccc(C2c3sc(=O)[nH]c3SC3C(=O)N(c4ccccc4)C(=O)C32)cc1 (stereo not given)	JMJD2A Tudor inconclusive, BAZ2B block inconclusive, G9a block 8.9µM
C#CCN1C(=O)S/C(=C\c2ccc(-c3ccc(C(=O)O)cc3C)o2)C1=O	JMJD2A Tudor 89µM, BAZ2B block 50µM, G9a block inconclusive
Cc1nn(Cc2ccccc2Cl)c(Cl)c1/C=C/C(=O)OCC(=O)NC1CCS(=O)(=O)C1 (stereo not given)	none
Cc1nc2c(C(=O)NCCc3ccccc3)c[nH]n2c(=O)c1Cl	G9a block 50µM
CCCn1c(CNC(=O)c2ccc(F)cc2)nc2ccccc21	none
COc1ccc(N2CCn3c2nc2c3c(=O)n(CCCc3ccccc3)c(=O)n2C)cc1	none (no result: HP1b chromo inh, JMJD2A Tudor, GLS inh)
COc1ccccc1Nc1nc2c(S(=O)(=O)c3ccc(C(C)C)cc3)nnn2c2ccsc12	none
NS(=O)(=O)c1ccc(CNS(=O)(=O)c2ccc(Cl)nc2)cc1	G9a block 56µM
